# Test results from PubChem BioAssay (Tox21).
# Unmarked numbers belong to inactive results. Records with an inconclusive call do not appear. Where a call stands in place of a potency, no number is given. Activity calls are given as the source filed them. Unless noted, calls come from the whole dose curve; as a rule, active = well fitted curve in the direction sought with a large enough effect in the repeat runs; inconclusive = weak or mixed curves; inactive = no such curve, though single readings can be large; an effect the other way counts as inactive or inconclusive.
# Tests used:
# [1] = qHTS assay to identify small molecule agonists of the progesterone receptor (PR) signaling pathway - cell viability counter screen (AID 1346799; calls by dose curve; note: nearly all actives have a fitted effect of over 45% in size; note: potency is the fitted concentration of half-maximal effect)
# Outline: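 Cytotoxicity measured by CellTiter-Glo luminescence (30 min, RT) in the same wells as the PR beta-lactamase agonist read. Those HEK293T cells had 16 h compound treatment at 37 C in 2% charcoal-stripped FBS medium.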
# [2] = qHTS assay to identify small molecule antagonists of the TGF-beta/Smad signaling pathway - cell viability counter screen (AID 1346824); note: nearly all actives have a fitted effect of over 50% in size
# Outline: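 SBE-bla HEK 293T cells, incubated overnight, then compound plus 0.25 ng/mL TGF-beta1 (stock added) for 5 hr at 37 C. Viability was read in the same wells by CellTiter-Glo luminescence after 30 min at room temperature.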
# [3] = qHTS assay to identify small molecule agonists of the TGF-beta/Smad signaling pathway (AID 1346859; active = well fitted activation curve with a large enough effect in the signal ratio in the repeat runs, not every such curve was filed as active; the % refers to the signal ratio; note: series mostly up to about 77 µM)
# Outline: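 Fluorescence (ex 405 nm; em 460 and 530 nm) was read 2 h after LiveBLAzer FRET substrate at RT. The preceding compound treatment of overnight-plated SBE-bla HEK293T cells lasted 5 h at 37 C.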
# [4] = Caspase-3/7 induction in HepG2 cells by small molecules, qHTS assay (AID 1346978); note: nearly all actives have a fitted effect of over 15% in size; note: potency is the fitted concentration of half-maximal effect
# Outline: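 Wild-type HepG2 cells, 2,000/well, settled 5 hr at 37 C and 5% CO2, then compound-treated for 17 hr; caspase-3/7 activity read by luminescent Caspase-Glo 3/7 after 30 min at room temperature.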
# [5] = Caspase-3/7 induction in CHO-K1 cells by small molecules, qHTS assay (AID 1346980); note: nearly all actives have a fitted effect of over 15% in size
# Outline: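 Wild-type CHO-K1 cells exposed to compounds for 17hr at 37 C, 5% CO2. Caspase-3/7 activity then measured by Caspase-Glo 3/7 luminescence after 30min at room temperature.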
# [6] = Caspase-3/7 induction in HepG2 cells by small molecules, qHTS cell viability counter screen (AID 1346981); note: nearly all actives have a fitted effect of over 30% in size; note: potency is the fitted concentration of half-maximal effect
# Outline: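 Multiplexed with the caspase-3/7 assay: HepG2 cells, 16 hr compound treatment, CellTiter-Fluor viability detection by fluorescence.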
# [7] = target: Nuclear receptor subfamily 1 group I member 2 (Homo sapiens) (UniProt O75469); test: Human pregnane X receptor (PXR) small molecule agonists, qHTS assay (AID 1346982); note: nearly all actives have a fitted effect of over 35% in size; note: potency is the fitted concentration of half-maximal effect
# Outline: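 We seeded PXR-Luc HepG2 cells in assay medium containing 5% charcoal-stripped FBS, added compounds 5 hr later, incubated 24 hr, and read luminescence with ONE-Glo reagent.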
# [8] = target: Cytochrome P450 2D6 (Homo sapiens) (UniProt P10635); test: Cytochrome P450 Family 2 Subfamily D Member 6 (CYP2D6) small molecule antagonists: luciferase reporter qHTS assay (AID 1671196); note: nearly all actives have a fitted effect of over 50% in size; note: potency is the fitted concentration of half-maximal effect
# Outline: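 Luminescence (RLU), read 20 min after detection reagent, indicated CYP2D6 conversion of proluciferin to luciferin during a 1 h NADPH-dependent reaction at room temperature.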
# [9] = target: Cytochrome P450 2C9 (Homo sapiens) (UniProt P11712); test: Cytochrome P450 Family 2 Subfamily C Member 9 (CYP2C9) small molecule antagonists: luciferase reporter qHTS assay (AID 1671198); note: nearly all actives have a fitted effect of over 50% in size; note: potency is the fitted concentration of half-maximal effect
# Outline: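 P450-Glo proluciferin substrate with CYP2C9 enzyme; 10 min RT preincubation, then NADPH regeneration 1 h at 37C; luciferin detection reagent 20 min RT, luminescence in relative luminescence units.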
# [10] = target: Cytochrome P450 1A2 (Homo sapiens) (UniProt P05177); test: Cytochrome P450 Family 1 Subfamily A Member 2 (CYP1A2) small molecule antagonists: luciferase reporter qHTS assay (AID 1671199); note: nearly all actives have a fitted effect of over 50% in size; note: potency is the fitted concentration of half-maximal effect
# Outline: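 CYP1A2 turnover of a luminogenic substrate was quantified after 1 h with NADPH regeneration at room temperature. Furafylline served as positive control.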
# [11] = target: Voltage-gated inwardly rectifying potassium channel KCNH2 (Homo sapiens) (UniProt Q12809); test: Human Ether-a-go-go-Related Gene (hERG) channel small molecule antagonists: fluorescence cell-based qHTS assay (AID 1671200); note: nearly all actives have a fitted effect of over 50% in size; note: potency is the fitted concentration of half-maximal effect
# Outline: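 Thallium flux as potassium surrogate: FluxOR II dye loaded 1 h at room temperature into hERG-expressing U2OS cells, then stimulus buffer added after 10 min. Kinetic 480 nm excitation/540 nm emission read, 2 min.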
# [12] = qHTS assay to identify small molecule agonists of the TGF-beta/Smad signaling pathway - cell viability counter screen (AID 1346829); note: top concentration of the series differs between compounds; nearly all actives have a fitted effect of over 45% in size
# Outline: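 Here the cytotoxicity of library compounds is measured in SBE-bla HEK 293T cells treated for 5 hr, using CellTiter-Glo added to wells already read for the beta-lactamase reporter.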
# [13] = target: Thyrotropin-releasing hormone receptor (Homo sapiens) (UniProt P34981); test: qHTS assay to identify small molecule antagonists of the thyrotropin-releasing hormone receptor (TRHR) signaling pathway (AID 1346877; active = well fitted inhibition curve with a large enough effect in the repeat runs, not every such curve was filed as active; note: potency is the fitted concentration of half-maximal effect)
# Outline: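 Screening used HEK293 cells engineered with TRHR, with a brief 5 min room-temperature compound exposure preceding addition of TRH to 1 nM. The read-out was kinetic calcium-dye fluorescence, concentration-response from 15 doses in triplicate.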
# [14] = target: Thyrotropin-releasing hormone receptor (Homo sapiens) (UniProt P34981); test: qHTS assay to identify small molecule agonists of the thyrotropin-releasing hormone receptor (TRHR) signaling pathway (AID 1346891; calls by dose curve; note: potency is the fitted concentration of half-maximal effect; for activation: series mostly up to about 58 µM)
# Outline: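 Agonist-mode intracellular calcium readout: kinetic fluorescence over 3 min at 1 s intervals after compound addition to TRHR-HEK293 cells (18 h seeded, 2 h dye-loaded at 37 C). Fifteen concentrations, triplicates.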
# [15] = Caspase-3/7 induction in CHO-K1 cells by small molecules, qHTS cell viability counter screen (AID 1346979); note: nearly all actives have a fitted effect of over 35% in size; note: potency is the fitted concentration of half-maximal effect
# Outline: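 Cytotoxicity counter screen: CellTiter-Fluor added to compound-treated wild-type CHO-K1 cells at 16 h (37C, 5% CO2), fluorescence measured 1 h later; same wells as caspase-3/7 measurement.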
# [16] = target: Cytochrome P450 2C19 (Homo sapiens) (UniProt P33261); test: Cytochrome P450 Family 2 Subfamily C Member 19 (CYP2C19) small molecule antagonists: luciferase reporter qHTS assay (AID 1671197); note: nearly all actives have a fitted effect of over 65% in size; note: potency is the fitted concentration of half-maximal effect
# Outline: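 Light output is proportional to CYP2C19 activity: proluciferin substrate is converted to luciferin, then detected by a luciferin detection reagent that also stops the 1 h, 37C NADPH-driven reaction. Ketoconazole serves as positive control.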
# [17] = target: Nuclear receptor subfamily 1 group I member 2 (Rattus norvegicus) (UniProt Q9R1A7); test: Rat pregnane X receptor (rPXR) activation by small molecules, qHTS assay (AID 1346983); details: rPXR luciferase reporter cells, One-Glo luminescence, 24 h; max activation: hits give high values; note: nearly all actives have a fitted effect of over 20% in size
# Outline: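 Cell-based rPXR activation assay: rPXR cells, 2,000 per well, rested 5hr at 37 C, then exposed to compounds in DMSO for 24 hr at 37 C. Luciferase activity read by One-Glo luminescence after 30 min at room temperature.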
# [18] = target: Nuclear receptor subfamily 1 group I member 2 (Homo sapiens) (UniProt O75469); test: CYP3A4 induction through human pregnane X receptor (PXR) by small molecules, qHTS assay (AID 1346984); note: nearly all actives have a fitted effect of over 40% in size
# Outline: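 qHTS, concentration-response format: HepG2 DPX-2 line, PXR/CYP3A4-luc. Exposure 24 h, 37C. Substrate Luciferin-IPA 3uM final, 3 h. Detection One-Glo, 30 min RT.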
# [19] = Human pregnane X receptor (PXR) small molecule agonists, qHTS cell viability counter screen (AID 1346977); note: nearly all actives have a fitted effect of over 50% in size; note: potency is the fitted concentration of half-maximal effect
# Outline: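 Same-well viability read: CellTiter-Fluor added after 23 hr compound exposure, fluorescence measured 1 hr later. Cells were PXR-Luc HepG2 seeded at 2,000/well in 5% charcoal-stripped FBS medium, rested 5 hr before dosing at 37 C.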
# Chain of Nuclear receptor subfamily 1 group I member 2 (Homo sapiens) (O75469 whole entry, looked up): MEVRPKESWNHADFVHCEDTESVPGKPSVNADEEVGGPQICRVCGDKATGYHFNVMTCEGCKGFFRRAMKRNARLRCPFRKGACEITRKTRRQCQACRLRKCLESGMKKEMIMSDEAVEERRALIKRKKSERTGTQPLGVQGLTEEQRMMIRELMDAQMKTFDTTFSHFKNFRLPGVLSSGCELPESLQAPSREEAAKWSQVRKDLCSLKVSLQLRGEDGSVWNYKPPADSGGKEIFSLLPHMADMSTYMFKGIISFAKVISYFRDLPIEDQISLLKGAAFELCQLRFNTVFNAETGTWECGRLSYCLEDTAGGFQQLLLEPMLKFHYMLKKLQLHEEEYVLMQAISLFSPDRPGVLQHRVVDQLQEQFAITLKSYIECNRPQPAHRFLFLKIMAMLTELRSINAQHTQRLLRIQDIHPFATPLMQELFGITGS
# Chain of Cytochrome P450 2C9 (Homo sapiens) (P11712 whole entry, looked up): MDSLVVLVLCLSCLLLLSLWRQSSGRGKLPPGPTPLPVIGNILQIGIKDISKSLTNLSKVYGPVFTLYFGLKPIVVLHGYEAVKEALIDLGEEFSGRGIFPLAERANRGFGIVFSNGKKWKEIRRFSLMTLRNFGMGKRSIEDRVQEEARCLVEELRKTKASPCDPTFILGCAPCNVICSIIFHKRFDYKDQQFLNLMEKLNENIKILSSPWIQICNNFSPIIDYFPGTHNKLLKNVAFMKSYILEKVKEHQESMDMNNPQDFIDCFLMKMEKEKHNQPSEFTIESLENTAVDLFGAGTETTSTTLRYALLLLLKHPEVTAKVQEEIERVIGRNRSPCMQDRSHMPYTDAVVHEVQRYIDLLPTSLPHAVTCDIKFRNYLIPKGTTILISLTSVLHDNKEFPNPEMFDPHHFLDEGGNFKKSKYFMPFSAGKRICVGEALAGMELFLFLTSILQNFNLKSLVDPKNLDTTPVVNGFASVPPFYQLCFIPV
# Chain of Cytochrome P450 2D6 (Homo sapiens) (P10635 whole entry, looked up): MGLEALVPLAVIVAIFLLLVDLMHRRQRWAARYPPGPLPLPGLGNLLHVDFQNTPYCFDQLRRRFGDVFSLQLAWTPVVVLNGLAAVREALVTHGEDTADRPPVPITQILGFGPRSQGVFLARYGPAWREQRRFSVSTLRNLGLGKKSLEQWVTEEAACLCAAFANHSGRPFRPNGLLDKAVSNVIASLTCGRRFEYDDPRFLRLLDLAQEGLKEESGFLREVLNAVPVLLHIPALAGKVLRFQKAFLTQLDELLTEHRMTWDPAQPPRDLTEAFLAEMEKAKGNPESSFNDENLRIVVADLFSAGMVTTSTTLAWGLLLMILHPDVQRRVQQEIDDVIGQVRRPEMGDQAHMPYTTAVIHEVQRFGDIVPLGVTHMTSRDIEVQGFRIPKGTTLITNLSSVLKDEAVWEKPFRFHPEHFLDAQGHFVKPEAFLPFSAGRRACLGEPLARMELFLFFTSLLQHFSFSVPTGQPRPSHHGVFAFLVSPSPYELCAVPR
# Chain of Cytochrome P450 1A2 (Homo sapiens) (P05177 whole entry, looked up): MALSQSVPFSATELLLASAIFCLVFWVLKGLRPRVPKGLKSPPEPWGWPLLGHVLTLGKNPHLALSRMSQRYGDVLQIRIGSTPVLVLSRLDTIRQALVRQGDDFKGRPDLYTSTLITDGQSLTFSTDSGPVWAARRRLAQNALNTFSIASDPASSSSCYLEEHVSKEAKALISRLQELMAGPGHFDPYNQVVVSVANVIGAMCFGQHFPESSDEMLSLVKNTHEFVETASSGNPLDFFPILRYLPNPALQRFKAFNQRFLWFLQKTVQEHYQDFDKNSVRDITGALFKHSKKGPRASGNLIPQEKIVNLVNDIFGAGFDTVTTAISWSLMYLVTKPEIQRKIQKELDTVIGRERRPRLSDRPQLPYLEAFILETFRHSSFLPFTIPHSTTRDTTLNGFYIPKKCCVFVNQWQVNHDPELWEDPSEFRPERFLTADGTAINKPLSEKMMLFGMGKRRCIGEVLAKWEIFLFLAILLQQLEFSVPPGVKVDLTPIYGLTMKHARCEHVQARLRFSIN
# Chain of Nuclear receptor subfamily 1 group I member 2 (Rattus norvegicus) (Q9R1A7 whole entry, looked up): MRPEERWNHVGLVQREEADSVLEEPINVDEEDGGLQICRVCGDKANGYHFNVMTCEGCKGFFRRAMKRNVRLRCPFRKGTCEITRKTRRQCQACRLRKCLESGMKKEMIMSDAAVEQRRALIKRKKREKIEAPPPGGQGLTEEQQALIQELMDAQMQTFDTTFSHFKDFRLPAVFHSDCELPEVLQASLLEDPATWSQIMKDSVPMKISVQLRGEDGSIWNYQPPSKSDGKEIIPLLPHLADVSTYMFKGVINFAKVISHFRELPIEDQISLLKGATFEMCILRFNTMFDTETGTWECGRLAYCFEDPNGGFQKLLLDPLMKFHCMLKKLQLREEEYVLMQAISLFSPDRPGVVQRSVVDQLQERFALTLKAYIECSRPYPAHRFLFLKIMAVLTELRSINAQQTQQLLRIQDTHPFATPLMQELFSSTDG
# Chain of Thyrotropin-releasing hormone receptor (Homo sapiens) (P34981 whole entry, looked up): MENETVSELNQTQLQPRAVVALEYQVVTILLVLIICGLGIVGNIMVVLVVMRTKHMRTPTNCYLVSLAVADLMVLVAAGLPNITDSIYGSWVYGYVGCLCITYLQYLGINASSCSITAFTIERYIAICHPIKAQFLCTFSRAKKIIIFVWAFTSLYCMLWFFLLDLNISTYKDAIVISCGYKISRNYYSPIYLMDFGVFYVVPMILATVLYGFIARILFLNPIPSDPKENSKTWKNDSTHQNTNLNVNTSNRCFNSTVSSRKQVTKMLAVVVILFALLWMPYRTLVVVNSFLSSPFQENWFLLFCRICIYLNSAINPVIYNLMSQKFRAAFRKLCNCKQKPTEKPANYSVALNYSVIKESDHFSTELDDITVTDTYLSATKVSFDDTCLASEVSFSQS
# Chain of Voltage-gated inwardly rectifying potassium channel KCNH2 (Homo sapiens) (Q12809 whole entry, looked up): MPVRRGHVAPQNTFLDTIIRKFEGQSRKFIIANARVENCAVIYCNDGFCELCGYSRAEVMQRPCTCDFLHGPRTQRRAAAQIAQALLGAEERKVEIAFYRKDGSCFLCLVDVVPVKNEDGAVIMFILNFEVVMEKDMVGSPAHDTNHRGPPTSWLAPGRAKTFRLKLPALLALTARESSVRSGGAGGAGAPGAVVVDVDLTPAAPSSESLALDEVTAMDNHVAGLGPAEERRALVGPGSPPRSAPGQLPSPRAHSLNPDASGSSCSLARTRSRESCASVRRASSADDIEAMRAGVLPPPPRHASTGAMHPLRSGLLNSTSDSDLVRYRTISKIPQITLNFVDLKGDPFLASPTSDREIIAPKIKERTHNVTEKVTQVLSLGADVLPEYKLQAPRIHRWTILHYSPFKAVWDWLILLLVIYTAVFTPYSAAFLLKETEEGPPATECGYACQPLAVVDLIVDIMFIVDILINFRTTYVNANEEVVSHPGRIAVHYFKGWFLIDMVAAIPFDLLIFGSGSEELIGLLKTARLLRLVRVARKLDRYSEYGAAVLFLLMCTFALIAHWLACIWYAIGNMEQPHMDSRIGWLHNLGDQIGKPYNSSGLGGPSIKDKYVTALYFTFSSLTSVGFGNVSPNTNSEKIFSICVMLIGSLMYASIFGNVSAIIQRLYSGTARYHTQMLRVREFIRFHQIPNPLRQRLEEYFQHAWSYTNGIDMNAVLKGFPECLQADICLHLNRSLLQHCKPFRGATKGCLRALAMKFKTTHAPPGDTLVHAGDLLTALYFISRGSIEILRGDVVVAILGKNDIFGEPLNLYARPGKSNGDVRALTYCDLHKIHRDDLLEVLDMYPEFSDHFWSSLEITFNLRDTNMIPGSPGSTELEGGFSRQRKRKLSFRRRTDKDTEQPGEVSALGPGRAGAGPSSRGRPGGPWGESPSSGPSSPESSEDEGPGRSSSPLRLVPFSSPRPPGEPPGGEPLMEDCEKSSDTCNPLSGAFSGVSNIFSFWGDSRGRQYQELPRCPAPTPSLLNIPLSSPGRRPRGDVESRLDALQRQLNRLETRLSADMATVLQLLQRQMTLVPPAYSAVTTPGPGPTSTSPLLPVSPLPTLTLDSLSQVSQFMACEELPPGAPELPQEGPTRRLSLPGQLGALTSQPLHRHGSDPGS
# Chain of Cytochrome P450 2C19 (Homo sapiens) (P33261 whole entry, looked up): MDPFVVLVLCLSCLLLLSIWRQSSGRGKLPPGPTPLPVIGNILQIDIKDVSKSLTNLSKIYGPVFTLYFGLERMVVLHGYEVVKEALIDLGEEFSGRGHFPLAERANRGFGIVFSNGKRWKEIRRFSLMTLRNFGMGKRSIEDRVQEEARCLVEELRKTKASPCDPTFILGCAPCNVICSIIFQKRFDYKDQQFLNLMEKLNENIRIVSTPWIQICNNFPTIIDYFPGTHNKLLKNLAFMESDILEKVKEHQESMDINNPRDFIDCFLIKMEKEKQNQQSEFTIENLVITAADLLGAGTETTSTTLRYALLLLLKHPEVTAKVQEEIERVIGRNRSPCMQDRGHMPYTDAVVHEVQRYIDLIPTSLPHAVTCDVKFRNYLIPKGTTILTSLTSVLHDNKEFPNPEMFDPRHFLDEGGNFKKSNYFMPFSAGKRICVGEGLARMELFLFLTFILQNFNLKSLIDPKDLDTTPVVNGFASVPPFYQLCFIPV
SMILES,Potency [1],Potency [2],outcome [3],Potency [4],Potency [5],Potency [6],Potency [7],Potency [8],Potency [9],Potency [10],Potency [11],Potency [12],Potency [13],Potency [14],Potency [15],Potency [16],max activation [17] [%],Potency [18],Potency [19]
CCN(CC)c1ccc(C=O)c(O)c1,inactive,inactive,inactive,inactive,inactive,inactive,61.1 µM (active),inactive,inactive,17.8 µM (active),inactive,–,–,–,–,–,–,–,–
CC/C=C(\C)C=O,inactive,–,inactive,inactive,inactive,inactive,inactive,inactive,–,39.9 µM (active),inactive,inactive,inactive,inactive,inactive,inactive,–,–,–
C[C@H]1O[C@@H](O[C@H]2CC[C@@]3(C)[C@H](CC[C@@H]4[C@@H]3C[C@@H](O)[C@]3(C)[C@@H](C5=CC(=O)OC5)CC[C@]43O)C2)C[C@H](O)[C@@H]1O[C@H]1C[C@H](O)[C@H](O[C@H]2C[C@H](O)[C@H](O[C@@H]3O[C@H](CO)[C@@H](O)[C@H](O)[C@H]3O)[C@@H](C)O2)[C@@H](C)O1,0.266 µM (active),–,–,inactive,inactive,inactive,inactive,inactive,–,–,inactive,–,inactive,inactive,inactive,inactive,6.34,inactive,–
Cn1ccnc1,inactive,–,inactive,inactive,inactive,inactive,inactive,–,inactive,inactive,inactive,inactive,inactive,–,inactive,inactive,–,–,inactive
CCCCCCCCCC[N+](C)(CCCCCCCCCC)CCC[Si](OC)(OC)OC,24.3 µM (active),–,inactive,–,–,61.1 µM (active),inactive,3.17 µM (active),–,20 µM (active),2.45 µM (active),–,inactive,inactive,30.6 µM (active),50.2 µM (active),–,–,–
CCC1(C)C(=O)N(Cl)C(=O)N1Cl (centres undefined),inactive,–,inactive,inactive,inactive,inactive,inactive,–,inactive,inactive,inactive,inactive,inactive,inactive,inactive,inactive,–,–,inactive
Cc1cc(Br)ccc1NC(=O)CCl,27.3 µM (active),inactive,–,inactive,inactive,61.1 µM (active),3.44 µM (active),–,39.9 µM (active),11.2 µM (active),inactive,–,inactive,–,21.7 µM (active),79.6 µM (active),–,–,54.5 µM (active)
O=C1OC2(c3ccccc31)c1ccc(O)c(Br)c1Oc1c2ccc(O)c1Br,–,inactive,–,inactive,inactive,27.3 µM (active),inactive,inactive,63.3 µM (active),inactive,34.7 µM (active),inactive,1.2 µM (active),3.89 µM (active),27.3 µM (active),89.4 µM (active),–,–,–
O=C1CCC/C=C\CCCCCCCCCC1,–,inactive,inactive,inactive,inactive,–,30.6 µM (active),inactive,–,–,–,inactive,inactive,inactive,inactive,inactive,–,–,–
CCOc1ccc([N+](=O)[O-])cc1,–,inactive,inactive,55.3 µM (active),inactive,–,inactive,80.9 µM (active),–,–,inactive,inactive,inactive,inactive,–,8.09 µM (active),–,–,inactive
CCCOC(=O)c1ccc(O)cc1,–,inactive,inactive,inactive,inactive,inactive,48.6 µM (active),–,–,–,inactive,inactive,inactive,inactive,inactive,–,-0.262,–,inactive
CCNc1nc(NC(C)(C)C)nc(OC)n1,–,inactive,inactive,inactive,inactive,inactive,61.1 µM (active),inactive,inactive,20 µM (active),inactive,inactive,inactive,inactive,inactive,35.6 µM (active),–,–,inactive
C=CC(=O)O[C@H]1C[C@@H]2CC[C@@]1(C)C2(C)C,–,inactive,inactive,inactive,inactive,inactive,inactive,inactive,inactive,–,inactive,inactive,inactive,inactive,inactive,inactive,–,–,inactive
C=CCc1cc(S(=O)(=O)c2ccc(O)c(CC=C)c2)ccc1O,–,inactive,inactive,inactive,inactive,–,–,6.33 µM (active),0.502 µM (active),–,inactive,inactive,–,–,–,2.24 µM (active),–,–,–
CN1CCN(CCCN2c3ccccc3Sc3ccc(C(F)(F)F)cc32)CC1,–,inactive,inactive,inactive,–,–,–,–,–,–,2.68 µM (active),inactive,–,–,33.5 µM (active),–,-11.2,–,23.7 µM (active)
